Experimental data reported in PubChem BioAssay AID2441 (National Center for Advancing Translational Sciences (NCATS), 2010).
The other results are listed elsewhere or left out. Inconclusive results are not listed. Activity calls are given as the source filed them. The call rests on the fitted dose curve; in most records, active means well fitted inhibition curve with a large enough effect; inconclusive means small, poorly fitted or top-dose-only effect; inactive means flat fitted curve, though single readings scatter.

Assay: Cell cycle validation with wells to cells screening paradigm
Conditions: HeLa cell cycle G2/M arrest, Hoechst DNA content imaging
From the text: Understanding cell cycle regulation is a critical component in combating various diseases such as cancer. Proper execution of cell cycle activity is essential for processes such as cell growth, DNA replication, and mitosis and surveillance mechanisms function as cell cycle checkpoints at the G1, S, and G2/M phases. Thus, profiling agents which disrupt cancer cell division represents a large effort in oncology-based studies. Compound-induced cell cycle perturbations can be analyzed through changes in specific cell cycle phase markers, such as DNA content, using high content screening. […] Furthermore, recent imaging based studies have performed cell cycle analysis following compound treatment where phenotypic fingerprints for phases of the cell cycle were determined or concentration-response based testing of selected compounds and drugs was used to measure a phenotypic profile in a dose-dependent manner. […]
Reagents: 70% EtOH, Hoechst Stain, PBS Controls: 7.6 uM (final starting concentration) Vinblastine and 38.3 uM (final starting concentration) nocodazole were dispensed into columns 1 and 2, respectively, and titrated 1:2 in DMSO (16-point in duplicate). […] Plates were read on the Acumen eX3 system and concentration response curves were generated after the readings. […]

SMILES | Potency
O=c1cc(-c2ccccc2)[nH]c2nc(Cl)ccc12 | 2000 nM (active)
